Structures are written as SMILES. A number with no mark means an inactive call. Calls of active or inactive are those of the source. Rule as the data show it, unless noted: active = inhibition above about 36%; inactive = the rest.

For assay [1], the system named is transactivating tegument protein VP16 (Human herpesvirus 1). In words: compounds suppressing VP16-driven luciferase signal – cell-based, luminescence, single concentration, counter-screen for SRC2 inhibitor project (AID 652007). The following applies: cell-based VP16 transactivation luciferase reporter, at 8.9 µM, hits give high values. On the technique in general: A counterscreen serves to expose hits that act by an unwanted route or on another target.

Assay [2] addresses Nuclear receptor coactivator 2 (Homo sapiens) (UniProt Q15596). In words: inhibition of GAL4-SRC2 driven luciferase expression – cell-based, luminescence, HEK293, triplicate, confirmation (AID 652008;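 active = mean inhibition above 46.5%, the solvent-only control mean plus 3 SD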;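 also: 0% = DMSO-treated cells and 100% = Gossypol at 36 µM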). The following applies: HEK293 GAL4-SRC2 luciferase reporter, at 8.9 µM, hits give high values.

Chain of Nuclear receptor coactivator 2 (Homo sapiens) (Q15596 whole entry, looked up, the tested form may be a part): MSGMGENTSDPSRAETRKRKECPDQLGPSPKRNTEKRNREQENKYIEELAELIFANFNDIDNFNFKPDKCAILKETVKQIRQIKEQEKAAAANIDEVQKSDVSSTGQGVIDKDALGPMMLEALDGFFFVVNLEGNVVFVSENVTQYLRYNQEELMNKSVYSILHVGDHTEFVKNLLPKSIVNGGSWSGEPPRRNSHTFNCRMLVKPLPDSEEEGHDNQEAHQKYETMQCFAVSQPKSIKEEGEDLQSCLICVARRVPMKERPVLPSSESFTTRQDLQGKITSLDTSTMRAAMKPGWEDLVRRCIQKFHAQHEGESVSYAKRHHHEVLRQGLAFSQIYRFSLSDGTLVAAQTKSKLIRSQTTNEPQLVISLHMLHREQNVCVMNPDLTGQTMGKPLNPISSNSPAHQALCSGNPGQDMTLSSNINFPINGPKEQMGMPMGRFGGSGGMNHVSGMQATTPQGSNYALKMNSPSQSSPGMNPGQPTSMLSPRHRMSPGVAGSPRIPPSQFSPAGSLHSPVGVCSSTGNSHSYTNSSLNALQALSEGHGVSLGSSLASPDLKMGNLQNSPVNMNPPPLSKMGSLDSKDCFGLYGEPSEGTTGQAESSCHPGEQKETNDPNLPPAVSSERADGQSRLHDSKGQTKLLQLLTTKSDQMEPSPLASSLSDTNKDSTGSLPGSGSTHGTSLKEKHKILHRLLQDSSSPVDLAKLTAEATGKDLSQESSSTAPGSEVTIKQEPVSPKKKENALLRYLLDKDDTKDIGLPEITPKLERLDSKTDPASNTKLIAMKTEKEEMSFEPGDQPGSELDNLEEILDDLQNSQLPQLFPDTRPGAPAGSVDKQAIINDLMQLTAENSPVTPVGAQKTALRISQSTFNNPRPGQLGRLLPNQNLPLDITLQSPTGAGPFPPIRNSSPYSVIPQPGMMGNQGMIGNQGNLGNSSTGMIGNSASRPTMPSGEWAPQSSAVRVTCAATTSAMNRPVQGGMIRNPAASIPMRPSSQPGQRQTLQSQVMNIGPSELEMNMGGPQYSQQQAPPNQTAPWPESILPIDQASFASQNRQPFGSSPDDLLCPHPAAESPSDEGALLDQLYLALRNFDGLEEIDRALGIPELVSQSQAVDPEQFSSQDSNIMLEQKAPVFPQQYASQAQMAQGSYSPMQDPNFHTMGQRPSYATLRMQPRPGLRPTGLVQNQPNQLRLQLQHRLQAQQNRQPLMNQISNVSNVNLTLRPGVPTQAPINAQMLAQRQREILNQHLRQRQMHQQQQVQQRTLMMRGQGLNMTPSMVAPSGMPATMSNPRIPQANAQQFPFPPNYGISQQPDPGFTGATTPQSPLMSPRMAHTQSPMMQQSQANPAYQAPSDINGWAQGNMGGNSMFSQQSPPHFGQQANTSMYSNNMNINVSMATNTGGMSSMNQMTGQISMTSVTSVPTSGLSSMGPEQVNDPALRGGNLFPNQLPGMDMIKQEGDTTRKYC

Regarding `CCOc1cc(/C=C/C(=O)c2ccc3c(c2)OCCO3)ccc1OCC(=O)N(C)C`, the inhibition in assay [1] was 2.55%; in assay [2], 16.2%.

On to `O=C(Nc1nc2cc3c(cc2s1)OCO3)C1=COCCO1`, for which the inhibition in assay [1] was 26.7%; in assay [2], 70.3% (active).

Consider `CC(=O)C1C(=O)c2c(cccc2[N+](=O)[O-])C1=Nc1cccc(Cl)c1` (stereo unspecified), for which the results for the inhibition in assay [1] and in assay [2] were -60.3% and -35.9%, respectively.

As to `CCCSc1ccc2nc(-c3ccccc3)cn2c1`, the results for the inhibition in assay [1] and in assay [2] were -24.4% and 58% (active), respectively.

In the case of `CCSc1ccccc1C(=O)N1CCN(c2ccc([N+](=O)[O-])cc2)CC1`, the inhibition in assay [1] is 0.48%; in assay [2], 15.7%.

Take `O=C(c1c[nH]c2ccccc12)C(Cl)c1ccccc1` (stereo unspecified): the inhibition in assay [1] was 27.7%; in assay [2] it was 33.8%.

Regarding `COc1cc(S(=O)(=O)N(C)Cc2ccc3c(c2)OCCO3)ccc1NC(C)=O`, the inhibition in assay [1] was -27.6%; in assay [2] it was -19.6%.

As to `Cc1ccc2cc(CN(Cc3ccco3)S(=O)(=O)c3c(C)ccc4nsnc34)c(=O)[nH]c2c1`, the inhibition in assay [1] is 26.5%; in assay [2] it was 14.2%.

On to `COc1ccc(CCNc2oc(Cc3cccc4ccccc34)nc2C#N)cc1OC`, for which the inhibition is -7.8% in assay [1] and 7.3% in assay [2].

Consider `Cc1c(Cl)sn(-c2ccc(Cl)cc2)c1=O`, for which the inhibition in assay [1] was 76.3% (active); in assay [2], 93.4% (active).

`COc1cccc(NC(=O)Nc2nnc(CC(=O)NCc3ccccc3)s2)c1`: the inhibition is -17.5% in assay [1] and 24.5% in assay [2].

Take `COC(=O)CCCNC(=O)CCc1nnc(-c2ccc(-c3ccccc3)cc2)o1`: the inhibition in assay [1] was 34%; in assay [2], 62.8% (active).

With `COc1ccc(C2C(O)C(c3c[nH]c4ccccc34)=NN2C(=O)CCl)cc1` (stereo unspecified), the results for the inhibition in assay [1] and in assay [2] were 72.7% (active) and 79.9% (active), respectively.

In the case of `CCc1ccc(/C=C2\SC(=S)N(CCCC(=O)NC3=NCCS3)C2=O)cc1`, the values for the inhibition in assay [1] and in assay [2] were 41.6% (active) and 90.5% (active), respectively.

As to `Nn1c(SCC(=O)Nc2cccc3ccccc23)nnc1-c1cc(-c2ccc(Cl)cc2)n[nH]1`, the inhibition in assay [1] is 51% (active); in assay [2], 15.4%.

Consider `COc1cccc(N2C(=O)CC(NNC(=O)c3cccs3)C2=O)c1` (stereo unspecified), for which the inhibition was -15.3% in assay [1] and -23.7% in assay [2].

Turning to `C[C@@H]1CN([C@H](C)CO)C(=O)c2cc(NC(=O)Nc3ccc(C(F)(F)F)cc3)ccc2O[C@H]1CN(C)S(=O)(=O)c1ccccc1`, the inhibition is 18.9% in assay [1] and 32.9% in assay [2].

On to `Cc1ccc2sc(N(CCCN(C)C)C(=O)CCS(=O)(=O)c3ccccc3)nc2c1C`, for which the inhibition in assay [1] was 1.51%; in assay [2], 27.7%.

`C[C@@H]1C[C@@H]2O[C@H]2CCCCC(=O)Cc2cc(O)cc(O)c2C(=O)O1`: the inhibition in assay [1] is 53.1% (active); in assay [2], 28.7%.

On to `O=C(CCCN1C(=O)/C(=C/c2ccccc2Cl)SC1=S)NNC(=O)c1ccccc1`, for which the inhibition in assay [1] is 61.2% (active); in assay [2], 73% (active).

Regarding `CCN(CC)c1ccc(/C=C/c2cc(-c3ccccc3)c3ccccc3n2)cc1`, the inhibition in assay [1] was -11.2%; in assay [2], -13.1%.

As for `O=C(CCCN1C(=O)/C(=C/c2ccccc2Cl)SC1=S)NNC(=O)c1ccc(Cl)cc1`, the inhibition in assay [1] is 73.7% (active); in assay [2] it was 82% (active).

Consider `C=CC(=O)NN(C)c1ncc(C(F)(F)F)cc1Cl`, for which the inhibition in assay [1] is 15.4%; in assay [2], 7.42%.

As for `O=S(=O)(C/C(=C/CO)S(=O)(=O)c1ccccc1)c1ccccc1`, the inhibition in assay [1] was 79.3% (active); in assay [2] it was 67% (active).

Turning to `COc1ccc(S(=O)(=O)N/N=C\c2ccc3c(c2)OCO3)c(OC)c1`, the figures for the inhibition in assay [1] and in assay [2] were 10.4% and 34.9%, respectively.

As to `COc1ccc(CCNc2ncnc3cc(OC)c(OC)cc23)cc1OC`, the values for the inhibition in assay [1] and in assay [2] were 0.49% and 16.4%, respectively.

Consider `COCc1ccc(C(=O)N2CCC(CCC(=O)Nc3cccc(C)c3)CC2)s1`, for which the figures for the inhibition in assay [1] and in assay [2] were 27.4% and 46.9% (active), respectively.

With `Cn1nnnc1Sc1ncnc2scc(-c3ccc(Cl)cc3)c12`, the inhibition in assay [1] is 18.1%; in assay [2], 42.2%.

For the molecule `O=C(Nc1ccc(N2CCOCC2)cc1)c1cnsn1`, the values for the inhibition in assay [1] and in assay [2] were -8.19% and 34.3%, respectively.

For the molecule `COCCNC(=O)/C(C#N)=C/c1cc(C(C)C)c(OC)cc1C`, the values for the inhibition in assay [1] and in assay [2] were -4.35% and 16.8%, respectively.

In the case of `O=C(Nc1cccc(F)c1)c1cccnc1`, the inhibition is 1.51% in assay [1] and -2.72% in assay [2].

For the molecule `COc1ccc(C(=O)NCCNc2nc3cc(C)cc(C)c3cc2C#N)c(OC)c1`, the inhibition in assay [1] is 3.31%; in assay [2], 86.2% (active).

Consider `Cc1nc(NCc2ccco2)c2c(C)c(C)sc2n1`, for which the results for the inhibition in assay [1] and in assay [2] were 12% and 38%, respectively.

Regarding `CNc1ccccc1C(=O)OC(C)C(=O)Nc1ccc(Cl)cn1` (stereo unspecified), the inhibition was -10.2% in assay [1] and 20.9% in assay [2].

`CC1=CC(C)(C)Nc2ccc(OC(=O)CN3C(=O)c4ccccc4C3=O)cc21`: the inhibition was -37.1% in assay [1] and 26.9% in assay [2].

For the molecule `O=C(c1ccc(S(=O)(=O)Cc2cc(F)ccc2F)c([N+](=O)[O-])c1)N1CCOCC1`, the inhibition in assay [1] is 5.57%; in assay [2], 13.5%.

Consider `CCCCC(NC(=O)CCc1c(C)c2cc3c4c(oc3c(C)c2oc1=O)CCCC4)C(=O)O` (stereo unspecified), for which the inhibition was 31.6% in assay [1] and 29.4% in assay [2].

Consider `Cc1ccc2nc(-c3ccc4c(c3)OCCO4)cn2c1`, for which the results for the inhibition in assay [1] and in assay [2] were 58.9% (active) and 88.3% (active), respectively.

On to `CSC1=C(C#N)C(c2ccc3c(c2)OCO3)C2=C(CCCC2=O)N1` (stereo unspecified), for which the values for the inhibition in assay [1] and in assay [2] were 0.63% and -1.64%, respectively.

With `Cc1c(C=O)n(C)n(-c2ccccc2)c1=O`, the values for the inhibition in assay [1] and in assay [2] were -14.4% and 2.35%, respectively.

On to `O=C(O)CCCc1nc(-c2ccc(Cl)cc2)no1`, for which the inhibition in assay [1] is 20.7%; in assay [2] it was 30%.

For `Cc1c(CCC(=O)O)c(=O)oc2cc(OCc3ccccc3Br)ccc12`, the inhibition in assay [1] was 19.4%; in assay [2], 20.1%.

With `CCCc1nc(SCC(=O)Nc2cc(C)on2)c2ccccc2n1`, the figures for the inhibition in assay [1] and in assay [2] were 1.01% and 10.1%, respectively.

As for `CCc1ccc(-c2nc(CSCC(=O)NC3CC3)c(C)o2)cc1`, the inhibition in assay [1] was 47.6% (active); in assay [2], 35.1%.

For the molecule `CC(=O)Nc1cc(=O)c2cccnc2[nH]1`, the inhibition in assay [1] was -8.33%; in assay [2], -9.24%.

With `COc1ccc(CCNC(=S)N2CCC(C(=O)c3ccc(F)cc3)CC2)cc1OC`, the figures for the inhibition in assay [1] and in assay [2] were 11.5% and 20.5%, respectively.

For `CSc1nnc(NC(=O)c2nc(S(=O)(=O)Cc3cccc(C)c3)ncc2Cl)s1`, the values for the inhibition in assay [1] and in assay [2] were 41.9% (active) and 73.1% (active), respectively.

Take `O=C(c1ccc(S(=O)(=O)NCc2ccco2)cc1)N1CCN(Cc2ccc3c(c2)OCO3)CC1`: the inhibition was -2.59% in assay [1] and 3.12% in assay [2].

As for `Cc1cc(Cl)ccc1OCCCC(=O)NO`, the inhibition in assay [1] is 6.12%; in assay [2], 32.7%.

In the case of `CCC(=O)N1N=C(c2cccs2)CC1c1ccc(C)cc1` (stereo unspecified), the values for the inhibition in assay [1] and in assay [2] were -15.8% and -13.8%, respectively.

Take `N#CC1C=Cc2c(ccc3ccccc23)N1C(=O)c1ccccc1` (stereo unspecified): the inhibition in assay [1] is -39.9%; in assay [2] it was 56.4% (active).

In the case of `CN(Cc1ccccc1F)C(=O)C1CCC(CNS(=O)(=O)c2cccc3cccnc23)CC1` (stereo unspecified), the figures for the inhibition in assay [1] and in assay [2] were 3.95% and -2.23%, respectively.

For `CCCNC(=O)C[C@H]1C[C@H]2c3cc(NC(=O)Nc4ccc(F)cc4)ccc3O[C@H]2[C@@H](CO)O1`, the inhibition in assay [1] is 4.81%; in assay [2], -7.94%.

On to `CCOc1ccc(-c2cc(CCCC(=O)NCCc3ccc(OC)c(OC)c3OC)no2)cc1`, for which the figures for the inhibition in assay [1] and in assay [2] were 12.8% and 34.7%, respectively.

As to `Cc1c(C)n(Cc2ccccc2)c2ncnc(Cl)c12`, the inhibition in assay [1] was 19.1%; in assay [2] it was 39.9%.

`CCN(CC)S(=O)(=O)c1ccc(NC(=O)Nc2cccc(C(F)(F)F)c2)cc1`: the inhibition in assay [1] is -13.1%; in assay [2] it was 14%.

Regarding `O=C(CCCc1cccs1)N1CCN(S(=O)(=O)c2ccccc2Br)CC1`, the inhibition in assay [1] is -1.31%; in assay [2] it was -4.17%.

`COc1cccc(NC(=O)c2cc(Cl)nnc2Cl)c1`: the values for the inhibition in assay [1] and in assay [2] were 23.6% and 44%, respectively.

Take `COc1ccc(-c2nc3ccccn3c2NC2CCCCC2)cc1SC1CCCCC1`: the inhibition was 17.4% in assay [1] and -1.51% in assay [2].

Turning to `COc1ccc(N2CCN(C3CCCN(S(=O)(=O)c4ccc(C)cc4C)C3)CC2)cc1` (stereo unspecified), the inhibition in assay [1] was -13%; in assay [2], 29.6%.

Consider `Cc1ccc(NC(=O)C2CCC(C(C)(C)C)CC2)cc1S(=O)(=O)N1CCOCC1` (stereo unspecified), for which the inhibition in assay [1] is 3.84%; in assay [2], 12.3%.

Turning to `Cc1cccc(N2CC(C(=O)NC3CCCCCC3)CC2=O)c1C` (stereo unspecified), the values for the inhibition in assay [1] and in assay [2] were -3.4% and -3.61%, respectively.

For `Cc1cccc(NC(=S)NNc2ncc(C(F)(F)F)cc2Cl)c1`, the figures for the inhibition in assay [1] and in assay [2] were 24.3% and 11.6%, respectively.

In the case of `O=C(COc1ccc2c(c1)CCC2)Nc1ccccn1`, the figures for the inhibition in assay [1] and in assay [2] were 2.76% and 41%, respectively.

For the molecule `C=CCNc1nc2ccccc2nc1NS(=O)(=O)c1ccc(Cl)cc1`, the inhibition in assay [1] was -13.4%; in assay [2] it was -1.65%.

On to `O=S(=O)(c1ccccc1)N1CCC(O)(CSc2ccc(F)cc2)CC1`, for which the inhibition in assay [1] is -1.83%; in assay [2] it was 13.4%.

Regarding `C[n+]1ccccc1/C=C/c1ccccc1Cl`, the inhibition in assay [1] was -18.2%; in assay [2], -7.01%.

For the molecule `COc1ccc(-c2nc(NC(=O)C3CC(=O)N(c4ccc5c(c4)OCCO5)C3)sc2C)cc1` (stereo unspecified), the values for the inhibition in assay [1] and in assay [2] were -6.3% and 50.7% (active), respectively.

As for `COc1ccc(Cl)cc1C(=O)Nc1nc2ccccc2[nH]1`, the inhibition is -42.5% in assay [1] and 10.7% in assay [2].

For `COc1ccc(CN2CCN(Cc3ccc(C(F)(F)F)cc3)CC2)cc1`, the inhibition in assay [1] is 10.7%; in assay [2], 22.6%.

As to `COc1ccc(C2CC(c3cccs3)=NN2C(=O)CCl)cc1OC` (stereo unspecified), the inhibition in assay [1] was 42.5% (active); in assay [2] it was 6.43%.

As for `COC(=O)[C@H]1C[C@@]2(c3ccccc3)c3ccccc3N(S(=O)(=O)c3ccccc3)[C@H]2N1`, the inhibition in assay [1] is 6.95%; in assay [2], 18.3%.

In the case of `CS(=O)(=O)N1CCC(C(=O)NCc2ccccc2)CC1`, the inhibition was -4.73% in assay [1] and -13.2% in assay [2].

The term inhibition denotes the change of the read-out against control, counted positive when it falls.

The record behind these values is PubChem BioAssay.
